In general, inhibition refers to the relative decrease from the control value, in per cent.

SMILES strings stand for the structures. In all, about 370,000 compounds went through this assay and about 3,100 (0.84%) were called active. What follows is part of a selection rich in actives, with near analogues and random picks from the rest. Unmarked numbers belong to inactive results. Cut-off read from the data, not from the text of the source: active = inhibition above about 9.5%; inactive = the rest.

For 84 molecules, inhibition results are on record in PubChem BioAssay AID720700 (The Scripps Research Institute Molecular Screening Center, 2013).

Sequence of 1-phosphatidylinositol 4,5-bisphosphate phosphodiesterase gamma-1 (Homo sapiens) (P19174 whole entry, looked up): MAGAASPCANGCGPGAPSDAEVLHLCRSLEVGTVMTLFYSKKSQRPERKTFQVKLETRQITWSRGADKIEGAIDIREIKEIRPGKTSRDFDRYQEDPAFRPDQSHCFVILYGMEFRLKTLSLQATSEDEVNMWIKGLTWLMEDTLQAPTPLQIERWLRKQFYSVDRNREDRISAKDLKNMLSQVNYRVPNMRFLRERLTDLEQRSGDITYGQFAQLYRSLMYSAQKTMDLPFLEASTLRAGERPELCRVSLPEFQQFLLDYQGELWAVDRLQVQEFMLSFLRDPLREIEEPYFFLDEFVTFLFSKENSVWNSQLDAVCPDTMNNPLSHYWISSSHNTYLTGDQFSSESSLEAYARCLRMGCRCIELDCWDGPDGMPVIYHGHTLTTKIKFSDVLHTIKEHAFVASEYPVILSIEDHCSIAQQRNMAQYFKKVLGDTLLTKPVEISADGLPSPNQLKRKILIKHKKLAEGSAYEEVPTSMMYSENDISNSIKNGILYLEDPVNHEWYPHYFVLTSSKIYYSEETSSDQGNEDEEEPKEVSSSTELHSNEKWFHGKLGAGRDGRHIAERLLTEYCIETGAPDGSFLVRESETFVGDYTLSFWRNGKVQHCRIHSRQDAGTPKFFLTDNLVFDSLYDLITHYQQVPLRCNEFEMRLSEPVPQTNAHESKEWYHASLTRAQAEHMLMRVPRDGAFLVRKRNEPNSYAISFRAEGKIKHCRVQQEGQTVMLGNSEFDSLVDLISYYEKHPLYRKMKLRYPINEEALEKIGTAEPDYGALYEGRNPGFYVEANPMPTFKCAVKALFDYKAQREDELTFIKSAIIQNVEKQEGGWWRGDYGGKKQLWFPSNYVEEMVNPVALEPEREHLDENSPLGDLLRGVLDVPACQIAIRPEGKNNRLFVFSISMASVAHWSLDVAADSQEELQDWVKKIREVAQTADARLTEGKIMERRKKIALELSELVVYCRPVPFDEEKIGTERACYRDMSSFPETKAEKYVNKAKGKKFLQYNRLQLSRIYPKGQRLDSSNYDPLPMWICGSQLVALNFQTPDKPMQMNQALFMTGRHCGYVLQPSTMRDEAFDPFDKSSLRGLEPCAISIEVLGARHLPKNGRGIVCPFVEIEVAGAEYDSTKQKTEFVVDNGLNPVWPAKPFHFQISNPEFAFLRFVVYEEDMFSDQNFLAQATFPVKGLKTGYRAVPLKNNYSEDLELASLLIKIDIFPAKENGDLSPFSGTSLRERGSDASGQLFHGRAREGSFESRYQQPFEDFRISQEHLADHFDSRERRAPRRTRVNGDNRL

The assay concerns the target 1-phosphatidylinositol 4,5-bisphosphate phosphodiesterase gamma-1 (Homo sapiens) (UniProt P19174). Put plainly: blockers of human PLCG1 activity – biochemical, fluorescence, purified enzyme, primary screen (AID 720700). The following applies: purified PLC-gamma1, fluorogenic substrate, at 12.2 µM, hits give high values.
Take `COc1ccc(C2C(C(C)=O)=C(O)C(=O)N2CCc2c[nH]c3ccccc23)cc1` (centres undefined): the inhibition is 0.47%. The figure for `Nc1[nH]c(/C=C2/CCCCC2n2[nH]c(=O)n(-c3ccccc3)c2=O)c(Cc2ccccc2)[n+]1Cc1ccccc1` (centres undefined) is -3.57%.

Regarding `CCC(CO)Nc1cccc2c1S(=O)(=O)N(Cc1cn(Cc3ccccc3C(F)(F)F)nn1)Cc1ccccc1O2` (centres undefined), the inhibition was -5.47%.

As to `O=S(=O)(Nc1ccc(Oc2ncccn2)c(Cl)c1)c1ccc(F)cc1`, the inhibition was 9.74% (active).

With `O=C(Nc1cc(Cl)cc(Cl)c1)OCCN1CCCC12CCC(c1ccccc1)CC2` (centres undefined), the inhibition was -0.68%. The figure for `O=C(CSc1ncn[nH]1)Nc1ccnc2ccccc12` is 0.33%. To `COC(=O)[C@]12C[C@H](CC(=O)NCc3ccccc3)C(=O)N(CCc3ccc(OC)c(OC)c3)C1=C[C@H](C(C)(C)C)O[C@@H]2C` belongs 1.65%; to `Nn1cnnc1N/N=C/c1cc([N+](=O)[O-])c(Cl)cc1Cl`, 13.2% (active); to `COC(=O)[C@H](C(C)C)N(CCc1cn(Cc2ccccc2)nn1)S(=O)(=O)c1ccc(F)cc1Br`, 1.89%.

Regarding `C#CCN([C@H](C(=O)OC)C(C)CC)S(=O)(=O)c1ccccc1Br` (some centres undefined), the inhibition was -0.23%.

For the molecule `COCCCN(C(=O)Cn1ncc2c(=O)oc3ccc(C)cc3c21)C(C)c1ccncc1` (centres undefined), the inhibition was 2.83%. Turning to `COC(=O)c1cc(S(=O)(=O)N2CCN(C(=O)C3CCCO3)CC2)cn1C` (centres undefined), the inhibition is 0.5%. As for `CC1(C)Cc2cccc(OCC(=O)Nc3nccs3)c2O1`, the inhibition was 0.31%.

With `C=CC[C@@H](CC(=O)N[C@@H](CO)Cc1ccccc1)C(=O)N[C@H](COC(=O)[C@H](CC=C)CC(=O)OC(C)(C)C)Cc1ccccc1`, the inhibition is 0.69%. To `Cc1cc(=O)[nH]c(SCC(=O)Nc2ccc(F)cc2F)n1` belongs 0.36%.

With `Cc1ccc(-n2ncc3c2CC(C)(C)CC3NC(=O)CCc2cnn(C)c2)cc1` (centres undefined), the inhibition was 13.8% (active). To `O=C(NCCC1=CCCCC1)C1CCN(S(=O)(=O)c2ccc(Cl)s2)CC1` belongs -0.14%; to `CC(=O)OCCN1CCCC12CCC(c1ccccc1)CC2` (centres undefined), -1.82%; to `COc1ccc(C(CNC(=O)c2cc(S(=O)(=O)Nc3cccc(C)c3)ccc2C)N2CCCC2)cc1` (centres undefined), 11% (active).

In the case of `C#CCCN([C@H](C(=O)OC)C(C)C)S(=O)(=O)c1ccc(F)cc1Br`, the inhibition was -1.82%.

As to `CN(C)S(=O)(=O)c1cccc(NC(=O)COC(=O)c2cc(=O)[nH]c(=O)[nH]2)c1`, the inhibition was 5.81%. `CS(=O)(=O)Nc1cccc(C2=NN(C(=O)c3cccc(F)c3)C(c3cccs3)C2)c1` (centres undefined): the inhibition was -0.97%.

With `CN1C[C@]2(C=C3CCCCC3n3c(=O)n(-c4ccccc4)c(=O)n32)N=C1NC(=O)c1ccccc1` (some centres undefined), the inhibition was -0.41%. Turning to `CC(C)CSc1nnc(-c2cccnc2)n1Cc1ccccc1`, the inhibition was 0.54%. `O=C1CC[C@@H](COc2ccc3[nH]cc(-c4ccccc4)c3c2-c2ccccc2)N1`: the inhibition was -12.8%. To `CN(C)/C=C(/C(=O)c1ccc(F)cc1)S(=O)(=O)c1ccc(F)cc1` belongs -0.23%; to `COc1cc(OC)nc(S(C)(=O)=O)n1`, 16.5% (active); to `Cc1cc(C)cc(NS(=O)(=O)c2ccc(Oc3ncc(C(F)(F)F)cc3Cl)cc2)c1`, -1.75%.

Regarding `O=C(NC1CCCCN(Cc2cccc(C(F)(F)F)c2)C1=O)c1ccccc1I` (centres undefined), the inhibition is -1.03%.

On to `Cc1ccc(-n2c(COc3ccccc3)nnc2SCC(=O)Nc2ccc3c(c2)OCCO3)cc1`, for which the inhibition was 2.55%. To `CC(CCN1CCC(C(O)(c2ccccc2)c2ccccc2)CC1)Oc1ccc([N+](=O)[O-])cc1Cl` (centres undefined) belongs 6.49%. The figure for `CSc1ccc(C#N)cc1NC(=O)c1ccc(Cl)cc1` is -1.63%; for `CC(=O)C1(C(=O)Nc2nccs2)CC(c2ccccc2C(F)(F)F)=NO1` (centres undefined) it is -4.24%; for `COc1ccc(N2CCN(CCNS(=O)(=O)c3ccc([N+](=O)[O-])cc3)CC2)cc1` it is -0.14%. To `COc1cccc(CNC(=O)C2CCCN(c3nc4ccccc4o3)C2)c1OC` (centres undefined) belongs 0.94%.

Regarding `CC(C)n1c(CN2CCN(Cc3ccccc3)CC2)nc2ccccc21`, the inhibition is 9.89% (active).

For `O=C(C[C@H]1C(=O)N(c2ccc(F)c(F)c2)C[C@@H]1Cc1ccccc1)Nc1ccccc1`, the inhibition is 17.8% (active). To `COc1cc(/C=C/C(=O)n2cnc3ccccc32)cc(OC)c1OC` belongs -0.84%; to `COCCN(C(=S)Nc1cccc(Cl)c1C)C(C)c1ccco1` (centres undefined), 4.95%.

For `CN(C)/C=C/c1c(C#N)c(=O)ncn1Cc1ccccc1`, the inhibition was 2.62%. The figure for `CCn1c(=O)n2n(c1=O)[C@@]1(C=C3CCCC[C@H]32)N=C(NC(=O)c2ccccc2)N(Cc2ccccc2)[C@H]1Cc1ccccc1` is -12.3%; for `CCOC(=O)c1csc(NC(=O)C2CCCN(S(=O)(=O)c3ccc(Cl)s3)C2)n1` (centres undefined) it is 6.52%. To `C=CCN1C(=O)[C@H](CC(=O)N2CCN(C(=O)OCC)CC2)[C@@]2(C(=O)OCC)CCCC=C12` belongs 0.46%. To `CC1CCN(c2ccc(C(=O)O)cc2NS(=O)(=O)c2ccc(Br)s2)CC1` belongs 2.88%; to `CC1(C)CC(=O)C=C(NCCN2CCNCC2)C1`, 10.7% (active). On to `COC(=O)c1ccccc1-n1cc(COC(=O)NCCc2ccccc2)nn1`, for which the inhibition was -14.2%. The figure for `C=CCn1c(SCn2nnc3ccccc3c2=O)nnc1-c1ccc(Cl)cc1` is 11.2% (active).

`Cc1ccccc1CN1CCCCC(NC(=O)Nc2ccccc2F)C1=O` (centres undefined): the inhibition is 4.92%. For the molecule `FC(F)(F)c1cccc(Cn2ccc3ccc(-c4ccc5ccn(Cc6ccccc6)c5c4)cc32)c1`, the inhibition is -66.4%. To `Clc1ccc(C2[C@H]3CN(CC4CCCCC4)[C@H](c4ccccc4)C34CC2(c2cccnc2)C4)cn1` (some centres undefined) belongs 12.1% (active). Regarding `CCCCC1S/C(=N/N=C/c2cccs2)NC1=O` (centres undefined), the inhibition was -0.02%. To `CCN(CC)CCCNC(=O)c1ccc2c(=O)n(Cc3ccc4c(c3)OCO4)c(=S)[nH]c2c1` belongs -2.49%; to `COCCCN(C(=S)Nc1c(C)cc(C)cc1C)C(C)c1ccncc1` (centres undefined), 12.6% (active). To `Cc1cccc(N2C(=O)N3[C@H](c4ccc(F)cc4)[C@@H]4C(=O)N(C5CCCCC5)C(=O)[C@@H]4[C@]3(Cc3ccccc3)C2=O)c1` belongs 2.62%. The figure for `CCOC(=O)N1CCC(C(N)=O)CC1` is -1.53%; for `C=C(C)C#CC(Cc1ccccc1)NCC1CC1` (centres undefined) it is 0.45%.

Consider `COc1ccc(CC(N)c2csc(NC(=O)Nc3ccc(C(C)C)cc3)n2)cc1` (centres undefined), for which the inhibition is 2.68%. To `COC(=O)[C@]12C[C@H](CC(=O)NCC34CC5CC(CC(C5)C3)C4)C(=O)N(Cc3ccc(Cl)cc3Cl)C1=C[C@H](COCc1ccccc1)O[C@@H]2C` belongs -0.03%; to `CC(C)Cn1cnc2c1c(=O)n(CC(O)c1ccccc1)c(=O)n2CC(C)C` (centres undefined), 16.4% (active); to `COc1ccc(S[C@]2(C(=O)N(C)C)CC(=O)N(c3ccc(OC)cc3)[C@@H]2c2ccc(OC)cc2)cc1`, 3.67%.

Take `CCCCCCN1CCS(=O)(=O)N(Cc2ccc(C(F)(F)F)cc2)C(C(=O)OC)C1` (centres undefined): the inhibition is -2.36%. `O=C(NC1CCCC1)C1CSCCS(=O)(=O)N1Cc1ccccc1` (centres undefined): the inhibition was -0.17%. With `CCn1c(SCC(=O)Nc2ccc(Br)cc2)nc2sc3c(c2c1=O)CCN(C)C3`, the inhibition is -70.8%.

Regarding `CCOc1ccccc1NC(=O)COc1ccc(S(=O)(=O)N2CCCC2)cc1`, the inhibition is -0.48%. To `COc1ccc([C@H]2OC(=O)C[C@H]2C(=O)N2CCN(c3ccccc3F)CC2)cc1OC` belongs 0.67%; to `COc1ccc(N2CCN(CCNS(=O)(=O)c3ccc(Cl)s3)CC2)cc1`, -2.58%; to `Cc1ccc(C)c(-n2c(SCC(=O)O)nc3sc4c(c3c2=O)CCCC4)c1`, 1.35%. To `COc1cccc(N(C)C(=O)[C@@H](C)[C@@H](O)c2ccc3ccccc3c2)c1` belongs -0.17%. The figure for `O=C(CSc1nnc(-c2ccccc2)n1Cc1ccco1)Nc1ccccc1-c1ccccc1` is 8.54%; for `C=CC[C@@H](CC(=O)NCCO)C(=O)N[C@H](C)COC(=O)[C@@H](CC=C)CC(=O)OC(C)(C)C` it is 9.97% (active); for `COC(=O)c1cccc(Cn2ccc3ccc(-c4ccc5ccn(C(=O)C6CCCCC6)c5c4)cc32)c1` it is -51.3%.

Regarding `Cc1c(C(=O)c2cccc([N+](=O)[O-])c2)c2ccccn2c1CCC#N`, the inhibition is 11.7% (active).

As to `O=C(COc1ccc([N+](=O)[O-])cc1Cl)Nn1cnnc1`, the inhibition is 2.5%. Take `COc1ccccc1CCNC(=O)C1CCN(c2nc(C)cc(C)n2)CC1`: the inhibition was -0.02%.

For `CCC(NC(=O)C1C2C=CC3(CN(Cc4ccccc4)C(=O)C13)O2)c1ccccc1` (centres undefined), the inhibition was -2%. To `O=S(=O)(c1ccc(F)cc1)N1CCN(C(=S)NC2CCCC2)CC1` belongs 10.9% (active). Regarding `COC(=O)c1cc(S(=O)(=O)N2CCN(c3ccccc3C)CC2)cn1C`, the inhibition is -2.77%. With `Cc1cc(NC(=O)CN2C(=O)NC(CCc3ccccc3)C2=O)no1` (centres undefined), the inhibition was -2.53%.

Consider `Cc1cccc(C)c1NC(=O)CN1C(=O)C(C)Oc2ccccc21` (centres undefined), for which the inhibition was 1.55%. To `CN(C)c1ccc(/C=C2\NC(=S)N(Cc3ccccc3)C2=O)cc1` belongs -48.2%; to `Cc1ccc(CN2CC(C(=O)NNC(=O)Cn3ccc(C(F)(F)F)n3)CC2=O)cc1` (centres undefined), 2.76%. The figure for `C/C(CC(C)C)=N\Oc1nc(C)cc(C)n1` is 9.91% (active); for `CCC(=O)c1c(CC)c2n3c1=CC[C@H]3CC(Br)C=2` (some centres undefined) it is -6.13%. To `Cc1cc(=O)[nH]c(SCC(=O)Nc2ccc(Cl)cc2C)n1` belongs 3.72%.
